Where a name gives a salt, the structure may show the parent alone.
What was measured:
Assay in all cases: phenotypically active (imaging signature differs from DMSO and reproducible) at any of 0.3-9 uM (binary (1 = active, 0 = inactive)); higher = active
Conditions in all cases: treatment time: 24 h
A549-ACTB-RAB5A = test system: A549-ACTB-RAB5A
Method in brief: (§1)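 Fifteen gene-edited A549, HepG2 and WPMY1 reporter lines (BFP segmentation plus GFP and RFP/FusionRed markers) were treated at 0.3, 1, 3 or 9 µM for 24 h, four wells each, then imaged live. Live-cell features per well were normalised to DMSO control wells. Deviation required ≥3 of 4 wells beyond the 95th percentile of DMSO Euclidean distances, and reproducibility required median replicate Pearson correlation above the 95th percentile of non-replicates. Phenotypic activity needed both criteria.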

A549-CANX-COX4 = test system: A549-CANX-COX4
Method in brief: as §1

A549-GM130-SQSTM1 = test system: A549-GM130-SQSTM1
Method in brief: as §1

A549-TP53BP1-CLTA = test system: A549-TP53BP1-CLTA
Method in brief: as §1

A549-TUBA1B-RELA = test system: A549-TUBA1B-RELA
Method in brief: as §1

HepG2-ACTB-RAB5A = test system: HepG2-ACTB-RAB5A
Method in brief: as §1

HepG2-CANX-COX4 = test system: HepG2-CANX-COX4
Method in brief: as §1

HepG2-GM130-SQSTM1 = test system: HepG2-GM130-SQSTM1
Method in brief: as §1

HepG2-TP53BP1-CLTA = test system: HepG2-TP53BP1-CLTA
Method in brief: as §1

HepG2-TUBA1B-RELA = test system: HepG2-TUBA1B-RELA
Method in brief: as §1

WPMY1-ACTB-RAB5A = test system: WPMY1-ACTB-RAB5A
Method in brief: as §1

WPMY1-CANX-COX4 = test system: WPMY1-CANX-COX4
Method in brief: as §1

WPMY1-GM130-SQSTM1 = test system: WPMY1-GM130-SQSTM1
Method in brief: as §1

WPMY1-TP53BP1-CLTA = test system: WPMY1-TP53BP1-CLTA
Method in brief: as §1

WPMY1-TUBA1B-RELA = test system: WPMY1-TUBA1B-RELA
Method in brief: as §1

Measured: phenotypically active

C#C[C@]1(O)CC[C@H]2[C@@H]3CCc4cc(OC)ccc4[C@H]3CC[C@@]21C [mestranol]
inactive: A549-ACTB-RAB5A 0 | A549-CANX-COX4 0 | A549-GM130-SQSTM1 0 | A549-TP53BP1-CLTA 0 | A549-TUBA1B-RELA 0 | HepG2-ACTB-RAB5A 0 | HepG2-CANX-COX4 0 | HepG2-GM130-SQSTM1 0 | HepG2-TP53BP1-CLTA 0 | HepG2-TUBA1B-RELA 0 | WPMY1-ACTB-RAB5A 0 | WPMY1-CANX-COX4 0 | WPMY1-GM130-SQSTM1 0 | WPMY1-TP53BP1-CLTA 0 | WPMY1-TUBA1B-RELA 0

CC(C)N(CCC(=O)c1ccc2ccccc2c1)Cc1ccccc1
inactive: A549-ACTB-RAB5A 0 | A549-CANX-COX4 0 | A549-GM130-SQSTM1 0 | A549-TP53BP1-CLTA 0 | A549-TUBA1B-RELA 0 | HepG2-ACTB-RAB5A 0 | HepG2-CANX-COX4 0 | HepG2-GM130-SQSTM1 0 | HepG2-TP53BP1-CLTA 0 | HepG2-TUBA1B-RELA 0 | WPMY1-ACTB-RAB5A 0 | WPMY1-CANX-COX4 0 | WPMY1-GM130-SQSTM1 0 | WPMY1-TP53BP1-CLTA 0 | WPMY1-TUBA1B-RELA 0

O=C1CCC[C@@H]2[C@H]3CCC[N+]4([O-])CCC[C@@H](CN12)[C@@H]34 (stereo not given in full) [Oxymatrine]
inactive: A549-ACTB-RAB5A 0 | A549-CANX-COX4 0 | A549-GM130-SQSTM1 0 | A549-TP53BP1-CLTA 0 | A549-TUBA1B-RELA 0 | HepG2-ACTB-RAB5A 0 | HepG2-CANX-COX4 0 | HepG2-GM130-SQSTM1 0 | HepG2-TP53BP1-CLTA 0 | HepG2-TUBA1B-RELA 0 | WPMY1-ACTB-RAB5A 0 | WPMY1-CANX-COX4 0 | WPMY1-GM130-SQSTM1 0 | WPMY1-TP53BP1-CLTA 0 | WPMY1-TUBA1B-RELA 0

O=c1[nH]cnc2c1ncn2[C@H]1CC[C@@H](CO)O1 [Didanosine]
inactive: A549-ACTB-RAB5A 0 | A549-CANX-COX4 0 | A549-GM130-SQSTM1 0 | A549-TP53BP1-CLTA 0 | A549-TUBA1B-RELA 0 | HepG2-ACTB-RAB5A 0 | HepG2-CANX-COX4 0 | HepG2-GM130-SQSTM1 0 | HepG2-TP53BP1-CLTA 0 | HepG2-TUBA1B-RELA 0 | WPMY1-ACTB-RAB5A 0 | WPMY1-CANX-COX4 0 | WPMY1-GM130-SQSTM1 0 | WPMY1-TP53BP1-CLTA 0 | WPMY1-TUBA1B-RELA 0

NCCC(=O)NCCc1c[nH]cn1 [Carcinine]
inactive: A549-ACTB-RAB5A 0 | A549-CANX-COX4 0 | A549-GM130-SQSTM1 0 | A549-TP53BP1-CLTA 0 | A549-TUBA1B-RELA 0 | HepG2-ACTB-RAB5A 0 | HepG2-CANX-COX4 0 | HepG2-GM130-SQSTM1 0 | HepG2-TP53BP1-CLTA 0 | HepG2-TUBA1B-RELA 0 | WPMY1-ACTB-RAB5A 0 | WPMY1-CANX-COX4 0 | WPMY1-GM130-SQSTM1 0 | WPMY1-TP53BP1-CLTA 0 | WPMY1-TUBA1B-RELA 0

CCCCC(=O)N(Cc1ccc(-c2ccccc2-c2nnn[nH]2)cc1)[C@H](C(=O)O)C(C)C [valsartan]
inactive: A549-ACTB-RAB5A 0 | A549-CANX-COX4 0 | A549-GM130-SQSTM1 0 | A549-TP53BP1-CLTA 0 | A549-TUBA1B-RELA 0 | HepG2-ACTB-RAB5A 0 | HepG2-CANX-COX4 0 | HepG2-GM130-SQSTM1 0 | HepG2-TP53BP1-CLTA 0 | HepG2-TUBA1B-RELA 0 | WPMY1-ACTB-RAB5A 0 | WPMY1-CANX-COX4 0 | WPMY1-GM130-SQSTM1 0 | WPMY1-TP53BP1-CLTA 0 | WPMY1-TUBA1B-RELA 0

NCCc1ccc(O)c(O)c1 [dopamine]
inactive: A549-ACTB-RAB5A 0 | A549-CANX-COX4 0 | A549-GM130-SQSTM1 0 | A549-TP53BP1-CLTA 0 | A549-TUBA1B-RELA 0 | HepG2-ACTB-RAB5A 0 | HepG2-CANX-COX4 0 | HepG2-GM130-SQSTM1 0 | HepG2-TP53BP1-CLTA 0 | HepG2-TUBA1B-RELA 0 | WPMY1-ACTB-RAB5A 0 | WPMY1-CANX-COX4 0 | WPMY1-GM130-SQSTM1 0 | WPMY1-TP53BP1-CLTA 0 | WPMY1-TUBA1B-RELA 0

CCCc1nc(C(C)(C)O)c(C(=O)OCc2oc(=O)oc2C)n1Cc1ccc(-c2ccccc2-c2nnn[nH]2)cc1 [olmesartan-medoxomil]
inactive: A549-ACTB-RAB5A 0 | A549-CANX-COX4 0 | A549-GM130-SQSTM1 0 | A549-TP53BP1-CLTA 0 | A549-TUBA1B-RELA 0 | HepG2-ACTB-RAB5A 0 | HepG2-CANX-COX4 0 | HepG2-GM130-SQSTM1 0 | HepG2-TP53BP1-CLTA 0 | HepG2-TUBA1B-RELA 0 | WPMY1-ACTB-RAB5A 0 | WPMY1-CANX-COX4 0 | WPMY1-GM130-SQSTM1 0 | WPMY1-TP53BP1-CLTA 0 | WPMY1-TUBA1B-RELA 0

O=C1CN2Cc3c(ccc(Cl)c3Cl)N=C2N1 [Anagrelide hydrochloride]
inactive: A549-ACTB-RAB5A 0 | A549-CANX-COX4 0 | A549-GM130-SQSTM1 0 | A549-TP53BP1-CLTA 0 | A549-TUBA1B-RELA 0 | HepG2-ACTB-RAB5A 0 | HepG2-CANX-COX4 0 | HepG2-GM130-SQSTM1 0 | HepG2-TP53BP1-CLTA 0 | HepG2-TUBA1B-RELA 0 | WPMY1-ACTB-RAB5A 0 | WPMY1-CANX-COX4 0 | WPMY1-GM130-SQSTM1 0 | WPMY1-TP53BP1-CLTA 0 | WPMY1-TUBA1B-RELA 0

Cc1nc2c(O)cccc2c(=O)[nH]1
inactive: A549-ACTB-RAB5A 0 | A549-CANX-COX4 0 | A549-GM130-SQSTM1 0 | A549-TP53BP1-CLTA 0 | A549-TUBA1B-RELA 0 | HepG2-ACTB-RAB5A 0 | HepG2-CANX-COX4 0 | HepG2-GM130-SQSTM1 0 | HepG2-TP53BP1-CLTA 0 | HepG2-TUBA1B-RELA 0 | WPMY1-ACTB-RAB5A 0 | WPMY1-CANX-COX4 0 | WPMY1-GM130-SQSTM1 0 | WPMY1-TP53BP1-CLTA 0 | WPMY1-TUBA1B-RELA 0

O=C(O)[C@H](Cc1c[nH]c2ccccc12)N1C(=O)c2ccccc2C1=O
inactive: A549-ACTB-RAB5A 0 | A549-CANX-COX4 0 | A549-GM130-SQSTM1 0 | A549-TP53BP1-CLTA 0 | A549-TUBA1B-RELA 0 | HepG2-ACTB-RAB5A 0 | HepG2-CANX-COX4 0 | HepG2-GM130-SQSTM1 0 | HepG2-TP53BP1-CLTA 0 | HepG2-TUBA1B-RELA 0 | WPMY1-ACTB-RAB5A 0 | WPMY1-CANX-COX4 0 | WPMY1-GM130-SQSTM1 0 | WPMY1-TP53BP1-CLTA 0 | WPMY1-TUBA1B-RELA 0
